Rows were chosen to be rich in hits. Some 2.3% of all compounds tested hit in one or more screens of this group.
CHO-K1 Ca antag = counter-screen for M1 antagonists: effect in parental CHO-K1 cells. ATP-induced calcium, Fluo-8 fluorescence. inhibition, % at 3 µM. hit rate 0.6% among 360,000;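 active means inhibition above a per-plate cutoff, the plate's mean sample inhibition plus 3 SD, cut at about 24% in these data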;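 further: 0% = DMSO plus EC80 ATP and 100% = DMSO alone without ATP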
CHO-K1 Ca ag = counter-screen for M1 agonists: effect in parental CHO-K1 cells; Fluo-8 calcium fluorescence; scaled to maximal ATP response, vehicle zero; hit rate 0.48% among 360,000; activation, % at 3 µM; in the data active means activation above about 15%;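 further: untransfected CHO-K1 host cells lacking M1 receptor as counterscreen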
CHO-K1 Ca PAM = nonselective calcium activators in parental CHO-K1 cells, primary screen, counter-screen for M1 PAM project, cell-based, Fluo-8 calcium fluorescence, full deck, 1536-well; AID 602247, 2012; ATP EC20; 0% at ATP EC20, 100% at ATP max; hit rate 0.02% among 360,000; activation, % at 3 µM;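 active means activation above the run cutoff, the mean activation of all test compounds plus 3 SD, cut at about 40% in these data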;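 further: peak over basal fluorescence ratio in a 140 s read after ATP addition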
M1 antag = human M1 muscarinic receptor antagonists, primary screen, CHO-K1 cells, Fluo-8 calcium fluorescence, 1536-well. Muscarinic acetylcholine receptor M1 (Homo sapiens), P11229. CHO-K1 hM1, ACh EC80 antagonist. inhibition, % at 3 µM. hit rate 1.3% among 360,000;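 active means percent inhibition above its own plate's cutoff, namely the mean of that plate's compound wells plus 3 SD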;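 further: peak over basal fluorescence ratio during 140 s after agonist addition; 0% = ACh EC80 plus DMSO and 100% = DMSO alone without agonist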
Target sequence (P11229 whole entry, looked up): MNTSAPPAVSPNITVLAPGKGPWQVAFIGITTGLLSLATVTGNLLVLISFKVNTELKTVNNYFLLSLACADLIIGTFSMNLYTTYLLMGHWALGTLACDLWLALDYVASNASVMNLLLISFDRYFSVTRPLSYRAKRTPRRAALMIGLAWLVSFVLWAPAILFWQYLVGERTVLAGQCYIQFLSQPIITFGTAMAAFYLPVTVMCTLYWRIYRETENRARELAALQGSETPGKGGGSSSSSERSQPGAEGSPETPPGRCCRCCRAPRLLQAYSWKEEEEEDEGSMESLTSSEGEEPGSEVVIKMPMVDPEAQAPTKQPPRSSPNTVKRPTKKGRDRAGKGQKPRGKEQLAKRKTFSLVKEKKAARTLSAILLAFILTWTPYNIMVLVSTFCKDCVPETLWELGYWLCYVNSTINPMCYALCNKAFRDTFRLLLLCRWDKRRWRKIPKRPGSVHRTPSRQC
CHRM1 PAM = human M1 muscarinic receptor positive allosteric modulators, primary screen, CHO-K1 cells, Fluo-8 calcium fluorescence, 1536-well. Muscarinic acetylcholine receptor M1 (Homo sapiens), P11229. CHO-K1 hM1, ACh EC20; 0% = ACh EC20, 100% = maximal ACh. activation, % at 3 µM. hit rate 0.088% among 360,000. AID 588819, 2011; in the data active means activation above about 19%, passing the limit was not always enough
M1 ag = human M1 muscarinic receptor agonists, primary screen, Fluo-8 calcium fluorescence, CHO-K1 cells, HTS; Muscarinic acetylcholine receptor M1 (Homo sapiens), P11229; CHO-K1 hM1, agonist mode; 0% DMSO, 100% acetylcholine EC100; activation, % at 3 µM; hit rate 0.33% among 360,000;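 active means activation above the run's mean compound activation plus 3 SD, cut at about 16% in these data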;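 further: peak over basal fluorescence ratio within a 140 s kinetic read after compound addition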
* marks the source's active call; other numbers are inactive results.

SMILES	CHO-K1 Ca antag	CHO-K1 Ca ag	CHO-K1 Ca PAM	M1 antag	CHRM1 PAM	M1 ag
Cc1ccc(NC(=O)CSc2ccc(S(=O)(=O)N3CCCC3)cn2)cc1F	-2	16*	15	5	-6	-1
COc1ccc(C2c3[nH]c4ccccc4c3CCN2C(=O)c2cc3ncccn3n2)c(F)c1 (stereo not drawn)	26*	7	-11	20	-22	-1
O=C(Oc1cccc(C(=S)N2CCOCC2)c1)c1cccc([N+](=O)[O-])c1	-8	2	24	-1	2	-9
O=C(CN1CCCCCC1)Nc1ccc(Oc2ccccc2)cc1	-15	2	10	42*	-23	-6
Cc1ccccc1COC(=O)CCCC1=NS(=O)(=O)c2ccccc2N1	-9	13	17	-3	-8	23*
CCOC(=O)c1nn2c(C(F)(F)F)cc(-c3ccc(OC)cc3)nc2c1Br	-4	0	18	-3	-3	-3
COc1ccc(C2=Nn3c(nnc3-c3ccccc3OC)SC2)cc1OCC1CC1	-20	0	25	-10	6	-10
CCOC(=O)CN1c2ccccc2NC(=O)CC1C (stereo not drawn)	-29	1	43*	-14	12	-4
Cc1cc(S(=O)(=O)N2CCN(c3ccccc3F)CC2)ccc1-n1cnnn1	1	18*	8	-1	-1	-3
Cc1ccc(NC(=O)C2CCN(S(=O)(=O)c3ccc(N4CCCC4=O)cc3)CC2)cc1Cl	32*	16*	-10	47*	-15	2
COc1cccc(-c2c(C(=O)N/N=C/c3ccco3)nnn2-c2nonc2N)c1	-5	16*	0	-4	10	35*
CC(=O)c1ccc(OCC(=O)Nc2cccc(S(=O)(=O)N3CCCC3)c2)cc1	0	14	-12	31*	-11	-1
O=C(Nc1ccn(CCCN2CCN(Cc3cccc4ccccc34)CC2)c(=O)n1)OCc1ccccc1	-1	4	12	30*	-24	-3
Cc1ccc(-c2cnn3c(N4CCOCC4)cc(C)nc23)cc1	-4	0	12	-6	14	-1
CCc1ccc(C2C(C#N)=C(N)SC(N)=C2C#N)cc1	-10	21*	-4	20	-18	17*
Cc1ccccc1-c1cc2nc(NCCN3CCNC3=O)n(C)c(=O)c2s1	-9	1	7	-9	2	-3
Cc1noc(C)c1C(=O)OC(C)C(=O)c1ccc(C(C)(C)C)cc1 (stereo not drawn)	-16	0	11	-10	4	-4
CN1CCN(c2ccc(S(=O)(=O)N3CCCCC3)cn2)CC1	6	0	-6	-5	2	-6
c1cnc(N2CC[N+]3(CCCC3)CC2)nc1	-3	0	13	33*	-23	-6
CC1(C(=O)NS(=O)(=O)c2ccc(C#N)cc2)CCN1C(=O)Cc1ccccc1Cl (stereo not drawn)	-5	0	3	-5	2	-1
CN(C)S(=O)(=O)c1ccc(/C(O)=C2/C(=O)C(=O)N(CCN3CCCCC3)C2c2cccnc2)cc1 (stereo not drawn)	-8	1	12	-8	4	-4
Cc1cc(C)nc(-n2nc(C)cc2NC(=O)CN2CCC(C)CC2)n1	0	0	6	-13	20*	-7
O=c1c2ccccc2oc2ccc(-c3ccc4[nH]ccc4c3)cc12	-9	1	1	-6	5	-4
CC(=O)c1ccc(OCC(=O)NCCC2=CCCCC2)cc1	-2	1	-3	-19	24*	-6
O=c1c2ccccc2nnn1CSc1nnc(COc2ccc(Cl)cc2)n1Cc1ccco1	-4	1	16	-1	1	-4
COC(=O)c1ccc(CN(c2ccc(C(=O)O)c(O)c2)S(=O)(=O)c2ccc(Cl)c([N+](=O)[O-])c2)cc1	-10	6	5	4	-4	-3
CCOC(=O)N1CCN(C(=O)c2ccc3c(=O)n(CCOC)c(=O)[nH]c3c2)CC1	12	0	-8	28*	-8	-5
OCC1(Cc2ccccc2)CCN(C2CCN(c3ccccc3F)CC2)CC1	-2	12	9	35*	-21	-3

Source: PubChem BioAssay
